Bioassay records as filed in PubChem BioAssay.
In the library only some 5.3% were active in any assay of this set; here they are far more common.
HCV inhibitor: qHTS Assay for Inhibitors of Hepatitis C Virus (HCV); Potency, µM (series often up to 41.8 µM), for the others: at the top dose activity change, negative = inhibition, most hits filed as inhibitors; Huh7.5.1 HCVcc-Cre infection, luciferase reporter, 44 h; AID 651820, 2012; 3.4% of 340,000 active; also: % is scaled to controls: 0 for no effect and ±100 for the full control effect
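Antiviral activity was scored by luciferase reporter output from cells infected with HCVcc-Cre (~0.5 moi) in presence of compound, 44 h infection period, cells seeded 1,000/well 4 h prior.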
Lassa entry inh: qHTS for Inhibitors of binding or entry into cells for Lassa Virus. 1.2% of 300,000 active. Lassa virus pseudotype entry inhibition, cell reporter. Potency, µM (highest dose often 37.9 µM), inactives show top-dose activity change, negative = inhibition, hits mostly inhibitors; calls by dose curve; tested in HEK293 cells; also: % is scaled to controls: 0 for no effect and ±100 for the full control effect; nearly all actives have a fitted effect of over 50% in size
FMDV antiviral: High Throughput Screening for Foot and Mouth Disease Virus Antivirals. FMDV antiviral cell-based qHTS. Potency, µM (titrated, usually from 57.9 µM), for inactives: at the highest dose activity change, negative = inhibition, most hits filed as inhibitors. 1.2% of 410,000 active. AID 1159524, 2015; calls by dose curve; tested in HEK293T cells; also: read-out not given here; % is scaled to controls: 0 for no effect and ±100 for the full control effect; nearly all actives have a fitted effect of over 45% in size
MARV entry inh: qHTS for inhibitors of binding or entry into cells for Marburg Virus; Marburg virus pseudotyped entry inhibition, cell reporter; 1.8% of 300,000 active; Potency, µM (highest dose often 37.8 µM), for inactives: at the top dose activity change, negative = inhibition, hits mostly inhibitors; calls by dose curve; tested in HEK293 cells; also: % is scaled to controls: 0 for no effect and ±100 for the full control effect
VACV Venus inh: qHTS for Stage-Specific Inhibitors of Vaccinia Orthopoxvirus: Venus Reporter Primary qHTS. Vaccinia virus Venus reporter expression, fluorescence. Potency, µM (top dose mostly 36.5 µM), for the others: at the top dose activity change, negative = inhibition, hits mostly inhibitors. 0.46% of 330,000 active; calls by dose curve; tested in A549 cells; also: % is scaled to controls: 0 for no effect and ±100 for the full control effect; nearly all actives have a fitted effect of over 30% in size
VACV mCherry inh: qHTS for Stage-Specific Inhibitors of Vaccinia Orthopoxvirus: mCherry Reporter Primary qHTS | Vaccinia virus mCherry reporter infection, fluorescence | Potency, µM (titrated, usually from 36.5 µM), for the others: top-dose activity change, negative = inhibition, most hits filed as inhibitors | 0.63% of 310,000 active; calls by dose curve; tested in A549 cells; also: % is scaled to controls: 0 for no effect and ±100 for the full control effect; nearly all actives have a fitted effect of over 35% in size
HCV inh confirm: qHTS Assay for Inhibitors of Hepatitis C Virus (HCV): Confirmation Assay for Cherry-picked Compounds | shares compounds with HCV inhibitor | HCVcc-Cre infectious virus cell assay, luciferase, inhibition | Potency, µM (top dose mostly 41.8 µM), for inactives: at the top dose activity, negative = inhibition, hits mostly inhibitors | 78% of 640 active | AID 720575, 2013; also: nearly all actives have a fitted effect of over 80% in size
HCV cytotox: qHTS Assay for Inhibitors of Hepatitis C Virus (HCV): Cytotoxicity Counterscreen for Cherry-picked Compounds; shares compounds with HCV inhibitor; 22% of 640 active; Potency, µM (doses to about 41.8 µM), inactives show top-dose activity change, negative = cytotoxicity, hits mostly inhibitors; AID 720576, 2013; HCV host cell line cytotoxicity counterscreen;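 also: 44 h compound exposure; % is scaled to controls: 0 for no effect and ±100 for the full control effect; nearly all actives have a fitted effect of over 55% in size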
The depositor's hits bear a star; i = inactive; ? = inconclusive; . = no result given; [ ] = another dose, or the depositor's remark. Unless noted, calls follow the shape of the dose curve; as a rule, active = well fitted curve in the direction sought with a large enough effect; inconclusive = small, poorly fitted or top-dose-only effect, or another doubt; inactive = no such curve, though single readings can be large; an effect the other way counts as inactive or inconclusive. Potency is read from the fitted curve at half-maximal effect.

SMILES	HCV inhibitor	Lassa entry inh	FMDV antiviral	MARV entry inh	VACV Venus inh	VACV mCherry inh	HCV inh confirm	HCV cytotox
CCCOc1ccccc1C1C(C(=O)Nc2ccccc2)=C(C)Nc2nnnn21 (centres undefined)	.	-18%[46.1 µM]	-1%	-13%[46.1 µM]	-13%	-5%	.	.
Cc1ccc(NC(=O)NCCc2c(C)nn(C)c2C)cc1Cl	.	9%[46.1 µM]	-10%	.	-8%	-4%	.	.
CCn1c(=O)n(CC)c2cc(N3CCCC3)c(NC(=O)c3cc(Cl)ccc3OC)cc21	4µM*	-22%[46.1 µM]	-29%	20%[46.1 µM]	-3%	-5%	16µM*	?
O=C(/C=C\c1ccccc1[N+](=O)[O-])Nc1ccccc1	-25%	.	5%	.	.	.	.	.
c1ccc2c(c1)CCN(c1ncnc3c1[nH]c1ccccc13)C2	2.5µM*	?	11µM*	?	.	.	2.8µM*	6.3µM*
CC[n+]1c(C)sc2cc(C)ccc21	-3%	.	-23%	.	.	.	.	.
COc1cc(OC)c(C=CC(=O)c2ccccc2O)c(OC)c1	?	17%	41%	?	?	?	.	.
CCC(CC)C(=O)Nc1cc(-c2cccc(C)c2)nn1-c1ccccc1	.	27%[46.1 µM]	-8%	.	-3%	-6%	.	.
CC(=NNC(=S)N1CCN(C2CCCCCC2)CC1)c1ccccn1	0.89µM*	0.28µM*	?	?	?	?	0.11µM*	?
Clc1ccc2nccnc2c1	.	.	.	.	6%	-14%	.	.
CCN(C(=O)c1ccco1)c1nc(CC(=O)Nc2ccc(Cl)cc2)cs1	?	-25%	6%	-27%	-11%	-17%	.	.
CN1CCc2c(sc(NC(=O)c3ccc([N+](=O)[O-])o3)c2C(N)=O)C1	4µM*	?	-6%	?	2.2µM*	?	14µM*	?
Cc1onc(-c2ccccc2)c1-c1nnc(-c2ccccc2C(F)(F)F)o1	?	-26%[46.1 µM]	?	?	7%	i	25µM*	-31%
COc1ccc(Cl)cc1NC(=O)c1ccoc1C	5.6µM*	18%	-8%	1%	?	.	14µM*	8%
O=C(Nc1ccccc1Br)c1cnn2c1NC(=C1CC1)C=C2C(F)F	.	.	.	.	-21%	-5%	.	.
Cc1cc(C)nc(NCC(O)CNc2ccccc2Cl)n1 (centres undefined)	?	-18%	?	-46%	-23%	-27%	28µM*	12%
CCOc1ccccc1NC(=O)/C=C/c1ccccc1[N+](=O)[O-]	?	4%	-17%	?	-13%	i	?	27%
Cn1nc(C(F)(F)F)c2cc(NC(=O)OCc3ccc(C(C)(C)C)cc3)sc21	?	?	22µM*	?	-10%	-9%	25µM*	?
Cc1ccccc1-c1nc(N2CCN(C)CC2)c2ccccc2n1	.	.	-15%	.	.	.	.	.
COc1ccccc1NC(=O)c1ccc(NC(=O)COC(=O)c2ccc(O)cc2)cc1	?	.	-13%	.	.	.	?	?
OC(CNCc1ccccc1)c1ccc(Cl)cc1 (centres undefined)	13%	19%[46.1 µM]	-2%	?	-11%	-14%	.	.
CCCCCn1c(=O)c(C(=O)NCc2ccco2)c(O)c2ccccc21	?	-12%	-19%	-5%[46.1 µM]	-9%	3%	25µM*	?
CCc1ccc(Nc2ncc3c(n2)CC(c2ccc(OC)cc2)CC3=O)cc1 (centres undefined)	4µM*	0.52µM*	-2%	18µM*	.	.	?	-30%
COc1ccc(-c2ccccc2)cc1NC(=O)c1cccs1	7.9µM*	-9%	-17%	-10%	-15%	?	20µM*	17%
CCc1nc2cc(C(=O)N(C)C3CCOC3)cc(NC(=O)c3ccccc3OC)c2n1C (centres undefined)	.	.	2%	.	-16%	-19%	.	.
SMILES	HCV inhibitor	Lassa entry inh	FMDV antiviral	MARV entry inh	VACV Venus inh	VACV mCherry inh	HCV inh confirm	HCV cytotox
O=C1NC(=O)C2(CCCc3ccc(N(CCCl)CCCl)cc32)N1 (centres undefined)	?	?	-23%	?	-15%	-28%	.	.
COc1ccc(N2CC(NC(=O)c3ccc(S(=O)(=O)N4CCOCC4)cc3)CC2=O)cc1OC (centres undefined)	.	7%[46.1 µM]	-11%	.	-2%	-4%	.	.
O=C(NC1c2ccccc2-c2ccccc21)c1ccco1	?	25%	-4%	-13%[46.1 µM]	?	?	7.9µM*	-93%
COC(=O)c1ccc(CN2CCc3ccc(NC(=O)c4ccncc4)cc3C2)cc1	8.9µM*	-17%	?	?	-20%	-5%	14µM*	?
OC1CCN(c2c3c(nc4cc(-c5ccc(F)cc5)nn24)CCC3)CC1	?	-16%	-5%	-1%	-11%	-21%	5µM*	37%
CCCOc1c(Cl)cc(/C=N/O)cc1OCC	?	-1%	?	-18%	-26%	.	.	.
CC1=Nc2cc(C(=O)NCCCOC(C)C)ccc2Sc2ccc(C)cc21	-11%	?	15%	?	?	?	.	.
O=C1N=C(O)CN1/N=C/C1C=CC(c2ccc([N+](=O)[O-])cc2)O1 (centres undefined)	.	.	.	16%	.	.	.	.
CCOC(=O)C1(CCc2ccccc2)CCN(Cc2csc(C(C)=O)c2)CC1	6.3µM*	-14%	13µM*	?	?	-26%	14µM*	?
CC(C)(C)C1CCc2c(sc3ncn(N)c(=N)c23)C1 (centres undefined)	?	.	?	.	.	.	6.3µM*	?
Cc1ccc(/C=C/C(=O)c2ccccc2O)cc1	14%	19%	-18%	?	-15%	-2%	.	.
Cc1cc(Cl)c2oc(C(=O)N3CCN(C(=O)c4ccco4)CC3)c(C)c2c1	?	.	-8%	.	.	.	?	-12%
O=C(CSc1ccc(Cl)cc1)NC(=O)c1ccccc1	?	.	-1%	.	.	.	.	.
COc1ccc2c(c1)CCc1c-2nc2ccccc2c1N1CCOCC1	4.5µM*	-28%	14%	?	-16%	-13%	-21%	-51%
CCNC(=O)CC1S/C(=N/N=C(\C)c2ccccc2)NC1=O (centres undefined)	11%	.	-6%	.	.	.	.	.
Cc1cccc2cc(C#N)c(NCCCNS(=O)(=O)c3ccc(Cl)cc3)nc12	8.9µM*	.	?	.	.	.	14µM*	?
